Sampled rows, rich in hits. Any-hit rate of the full collection: about 6.9%.
Giardia kill: kills Giardia lamblia | 0.15% of 340,000 active | activity change, % at 7.66 µM, hits read low | Giardia lamblia trophozoite viability | AID 540267; in the data active means activity change below about -80%; inconclusive means between about -30% and that limit;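 further: parasites exposed to compound for two days anaerobically before the ATP read; on the % scale 0 is the no-effect control and ±100 the full control effect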
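Giardia lamblia trophozoites (100 cells/well) were incubated with compounds for 48 h at 37 deg C under anaerobic conditions. Viability was read as ATP content by one-step luminescence after 15-30 min at room temperature.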
ASM inhibitor: blocks human secretory acid sphingomyelinase; 0.006% of 340,000 active; placental ASM, HMU-PC fluorogenic substrate, 60 min; Potency, µM (titrated, usually from 57.5 µM), inactives show at the highest dose activity change, negative = inhibition, actives largely listed as inhibitors; P17405; AID 504937; further: potency means the concentration at half of the fitted maximal effect
Target sequence (P17405 47-631 limits assumed): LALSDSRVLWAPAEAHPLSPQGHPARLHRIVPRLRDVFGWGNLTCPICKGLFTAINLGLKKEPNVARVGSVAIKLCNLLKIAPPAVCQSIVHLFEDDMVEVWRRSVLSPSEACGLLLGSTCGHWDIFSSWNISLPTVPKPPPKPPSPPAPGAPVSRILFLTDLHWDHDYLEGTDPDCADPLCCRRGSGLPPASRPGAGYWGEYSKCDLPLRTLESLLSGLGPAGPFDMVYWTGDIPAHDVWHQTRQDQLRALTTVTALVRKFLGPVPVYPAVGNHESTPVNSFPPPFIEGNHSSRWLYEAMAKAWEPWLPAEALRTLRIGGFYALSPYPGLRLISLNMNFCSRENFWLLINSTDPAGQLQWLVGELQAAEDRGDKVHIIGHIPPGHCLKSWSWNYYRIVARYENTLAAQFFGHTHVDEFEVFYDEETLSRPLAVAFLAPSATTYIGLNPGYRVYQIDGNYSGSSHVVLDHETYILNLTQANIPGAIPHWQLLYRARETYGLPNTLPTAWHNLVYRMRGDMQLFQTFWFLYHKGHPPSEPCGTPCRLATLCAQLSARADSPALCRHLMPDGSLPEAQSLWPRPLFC
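Fluorescence read-out (Ex 386 nm, Em 447 nm) after stopping the reaction at pH 10. Enzyme: ASM from human placenta; substrate HMU-PC0, 9 uM final; 60 min, 37 °C. Compound preincubation 10 min, ambient temperature.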
KB-V1 MDR tox: KB-V1 MDR subline cytotoxicity. KB-V1 MDR cells viability, CellTiter-Glo, 72 h. AID 1347076. 3.4% of 400,000 active. Potency, µM (series often up to 46.1 µM), hits mostly cytotoxic; further: potency means the concentration at half of the fitted maximal effect; on the % scale 0 is the no-effect control and ±100 the full control effect; nearly all actives have a fitted effect of over 60% in size
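In this primary screen, KB-V1 cells overexpressing P-gp are incubated with library compounds (lowest to highest concentration) for 72 h at 37 degrees C before a luminescent ATP viability read.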
SW480 rerep: inducers of DNA re-replication in SW480 colon cancer cells; 1.8% of 340,000 active; AID 624297; SW480 DNA re-replication, Hoechst DNA content imaging, 48 h; Potency, µM (highest dose often 46.1 µM), for inactives: at the top dose re-replication activation, most hits filed as activators; further: potency means the concentration at half of the fitted maximal effect; % of control where 0% means no effect; nearly all actives have a fitted effect of over 55% in size
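250 cells/well; 23 nL cpd via pin tool; 48 hr, 37 C, 5% CO2; Hoechst 40 min; imager read of total nuclear intensity, ex 405/em 500-530 nm.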
KB-3-1 tox: kills parental KB-3-1 adenocarcinoma cells | KB-3-1 viability, CellTiter-Glo ATP luminescence, 72 h | 1.4% of 400,000 active | Potency, µM (highest dose often 46.1 µM), hits mostly cytotoxic; further: potency means the concentration at half of the fitted maximal effect; on the % scale 0 is the no-effect control and ±100 the full control effect; nearly all actives have a fitted effect of over 60% in size
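Cytotoxicity in the drug-sensitive parental line KB-3-1 was scored as loss of CellTiter-Glo luminescence following 72 h incubation with compound. Values come from curve fitting of normalized concentration-response data.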
MCF10A rereplic: inducers of DNA re-replication in MCF 10A breast cells | 2.9% of 350,000 active | Potency, µM (top dose mostly 46.1 µM), for inactives: top-dose activity, positive = re-replication, hits mostly activators | MCF 10A DNA re-replication, Hoechst nuclear intensity, 48 h; further: potency means the concentration at half of the fitted maximal effect; % of control where 0% means no effect; nearly all actives have a fitted effect of over 50% in size
Starred values were filed as active, the others as inactive; i = inactive; ? = inconclusive; nt = not tested or not shown; ! = not confirmed by another sample; [ ] = another dose, or the depositor's remark. Unless noted, the call rests on the fitted dose curve; in most records, active means well fitted curve in the direction sought with a large enough effect; inconclusive means small, poorly fitted or top-dose-only effect, or another doubt; inactive means no such curve, though single readings can be large; an effect the other way counts as inactive or inconclusive.

SMILES | Giardia kill | ASM inhibitor | KB-V1 MDR tox | SW480 rerep | KB-3-1 tox | MCF10A rereplic
CCOC(=O)[C@]12Cc3cc(OC)ccc3[C@H]1N(C1CCCCC1)C(=O)c1ccccc12 | nt | nt | 2.3µM* | nt | 3.3µM* | nt
NCC[C@H](O)C(=O)N[C@H]1C[C@@H](N)[C@@H](O[C@H]2O[C@@H](CN)[C@@H](O)[C@@H](O)[C@@H]2N)[C@@H](O[C@H]2O[C@@H](CO)[C@@H](O)[C@@H]2O)[C@@H]1O | nt | nt | nt | 0%[20.6 µM] | nt | 1%[20.6 µM]
COc1ccc(CN2C(=O)NC(=O)/C(=C/c3ccc(OC)c(OC)c3OC)C2=O)cc1 | 20 | 0% | i | -8% | i | ?
Cc1sc(NC(=O)Cn2c(=O)oc3ccccc32)nc1-c1ccc(Cl)cc1 | -5 | 6% | i | -2% | ? | ?
C[C@H]1CCC/C=C/[C@@H]2C[C@H](O)C[C@H]2[C@@H](O)/C=C/C(=O)O1 | -2 | 4% | 0.18µM* | ? | 0.18µM* | 5%
O=Cc1ccco1 | nt | nt | nt | -1% | nt | -1%
COc1ccc2cc1Oc1ccc(cc1)C[C@H]1c3cc(c(OC)cc3CCN1C)Oc1c(OC)c(OC)cc3c1[C@H](C2)N(C)CC3 | -26 | -3% | 16µM*! | ? | ? | ?
CCOC(=O)[C@]12Cc3ccc4ccccc4c3[C@H]1N(Cc1ccccc1)C(=O)c1ccccc12 | nt | nt | i | nt | ? | nt
CCOC(=O)c1c(C)n(Cc2ccc(F)cc2)c2ccc(O)cc12 | 9 | -4% | 16µM* | ? | ? | 6%
COc1ccc(-c2nc(CSCC(=O)N3CCC4(CC3)OCCO4)c(C)o2)cc1OC | 11 | 0% | ? | 7% | i | 4%
COc1cc2c3cc1Oc1c(OC)c(OC)cc4c1[C@H](Cc1ccc(cc1)Oc1cc(ccc1O)C[C@H]3N(C)CC2)N(C)CC4 | 13 | 0% | ? | 16% | i | 45%
CCCCCCn1c(=O)c(C(=O)Nc2ncccc2O)c(O)c2ccccc21 | -12 | -3% | ? | -3% | 7.3µM* | -7%
Cc1cc(C)c(N)cc1C | -16 | 4% | i | ? | i | ?
O=C(Nc1ccc(Oc2ccc(Cl)cc2)c(Cl)c1)c1cc(I)cc(I)c1O | 10 | -2% | ? | 10% | ? | ?
CC1=CC(O)C(O)C2(C)C1CC1OC(=O)CC3C(C)C(O)C(=O)C2C13CO (stereo not given) | -5 | 4% | i | ? | 18µM* | 0%
CN(C)c1ccc(C=C(C#N)C#N)cc1 | 8 | 2% | i | 0% | i | -6%
COC(=O)C[C@]1(C(=O)OC)CN(C#N)N(c2ccc(Cl)cc2)C12c1ccccc1-c1ccccc12 | 9 | -3% | 5.8µM* | ? | 5.2µM* | 5.2µM*
CCCNS(=O)(=O)c1ccc(OCC(=O)N2CCN(Cc3ccccc3)CC2)cc1 | -11 | -1% | 8.2µM* | 2% | ? | 3%
COC(=O)C1=C(c2ccccc2OCc2ccccc2)C[C@@H]2CC[C@H]1N2C(=O)NCCc1ccc(F)cc1 | 26 | -5% | i | 5.8µM* | ? | 11%
Cc1nn(Cc2ccccc2)c(Cl)c1C(=O)OCC(=O)Nc1cccc2ccccc12 | -18 | 1% | 16µM* | -1% | ? | ?
O=c1ccc2c(O)c3ccoc3cc2o1 | -13 | 0% | i | 0.18µM* | i | 11%
CC(C)(C)CC(C)(C)c1ccc(O)cc1 | nt | nt | nt | 9% | nt | ?
COc1ccc(NC(=O)CN(C)C(=O)CSC(c2ccccc2)c2ccccc2)cc1 | -13 | -12% | i | 12% | ? | -1%
Cc1c(N=Cc2c(O)n(Cc3ccccc3)c(=O)[nH]c2=O)c(=O)n(-c2ccccc2)n1C | 11 | 5% | i | 29µM* | i | -8%
C/C=C/C(=O)OCC(=O)Nc1ccc(OC)c(Cl)c1 | -14 | -2% | i | -1% | i | ?
CC1=NN(C)C(=O)C1Cc1c(F)cccc1Cl (stereo not given) | -10 | 3% | i | -54% | i | 4%

Screening results: PubChem BioAssay, National Center for Advancing Translational Sciences (NCATS)
